Where “and” joins values, the source holds several entries; their conditions need not be identical. Equal values may be shown once. The whole screen tested about 5,500 compounds, of which about 2,000 (36%) were called active. Inconclusive results (about 18%) are left out. Rule as the data show it: active = normalized growth mostly below about 0.91 (no sharp cut-off); inconclusive = no clear call, values can overlap the other calls; inactive = mostly above about 0.92. The list shows a part of the results.
Experiment: chemical genetic growth profiling, strain panel (AID 1159580);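 also: tested at 20 µM; growth read once vehicle control cultures reached saturation at 30 °C; 1 = growth at the plate median or of vehicle wells; lower values mean less growth of the strain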
Settings: growth OD

Measured: normalized growth

O=C(O)c1cc(=O)c2c(Cl)cc(Cl)cc2[nH]1
inactive: S. cerevisiae deletion strains, locus YJL187C, strain SWE1, hits give low values 1.02 | S. cerevisiae deletion strains, locus YJR043C, strain POL32, hits give low values 1 | S. cerevisiae deletion strains, locus YJR075W, strain HOC1, hits give low values 0.985 | S. cerevisiae deletion strains, locus YKL009W, strain mrt4, hits give low values 1 | S. cerevisiae deletion strains, locus YKL068W, hits give low values 1 | S. cerevisiae deletion strains, locus YKL085W, strain MDH1 (second series), hits give low values 1.01 | S. cerevisiae deletion strains, locus YKL085W, strain MDH1, hits give low values 1.01 | S. cerevisiae deletion strains, locus YKL160W, strain elf1, hits give low values 1.01 | S. cerevisiae deletion strains, locus YKL190W, strain CNB1, hits give low values 1 | S. cerevisiae deletion strains, locus YKR001C, strain vps1, hits give low values 1.05 | S. cerevisiae deletion strains, locus YKR026C, strain gcn3, hits give low values 1.02 | S. cerevisiae deletion strains, locus YKR091W, strain srl3, hits give low values 1.01 | S. cerevisiae deletion strains, locus YLL001W, strain dnm1, hits give low values 1.03 | S. cerevisiae deletion strains, locus YLL026W, hits give low values 1.01 | S. cerevisiae deletion strains, locus YLL041C, strain sdh2, hits give low values 1.01 | S. cerevisiae deletion strains, locus YLR027C, strain aat2, hits give low values 1.01 | S. cerevisiae deletion strains, locus YLR039C, strain RIC1, hits give low values 1.04 | S. cerevisiae deletion strains, locus YLR058C, strain SHM2, hits give low values 1.01 | S. cerevisiae deletion strains, locus YLR102C, strain apc9, hits give low values 1.01 | S. cerevisiae deletion strains, locus YLR221C, strain rsa3, hits give low values 1.02 | S. cerevisiae deletion strains, locus YLR258W, strain gsy2, hits give low values 1.02 | S. cerevisiae deletion strains, locus YLR262C, strain YPT6 (second series), hits give low values 1.01 | S. cerevisiae deletion strains, locus YLR262C, strain YPT6, hits give low values 1.03 | S. cerevisiae deletion strains, locus YLR268W, strain sec22, hits give low values 1.03 | S. cerevisiae deletion strains, locus YLR320W, strain mms22, hits give low values 1.03 | S. cerevisiae deletion strains, locus YLR330W, strain CHS5, hits give low values 1.01 | S. cerevisiae deletion strains, locus YLR342W, strain FKS1 (second series), hits give low values 1.02 | S. cerevisiae deletion strains, locus YLR342W, strain FKS1, hits give low values 1.02 | S. cerevisiae deletion strains, locus YLR357W, strain rsc2, hits give low values 1 | S. cerevisiae deletion strains, locus YLR370C, strain arc18, hits give low values 1.02 | S. cerevisiae deletion strains, locus YLR371W, strain rom2, hits give low values 1 | S. cerevisiae deletion strains, locus YLR384C, strain iki3, hits give low values 1.01 | S. cerevisiae deletion strains, locus YLR418C, strain cdc73, hits give low values 1.05 | S. cerevisiae deletion strains, locus YML016C, strain PPZ1, hits give low values 1.01 | S. cerevisiae deletion strains, locus YML032C, strain rad52, hits give low values 1.01 | S. cerevisiae deletion strains, locus YML120C, strain ndi1, hits give low values 1.02 | S. cerevisiae deletion strains, locus YML124C, strain tub3, hits give low values 1.01 | S. cerevisiae deletion strains, locus YMR058W, strain fet3, hits give low values 1.01 | S. cerevisiae deletion strains, locus YMR078C, strain ctf18, hits give low values 1.03 | S. cerevisiae deletion strains, locus YMR125W, strain sto1, hits give low values 1 | S. cerevisiae deletion strains, locus YMR129W, hits give low values 1.01 | S. cerevisiae deletion strains, locus YMR205C, strain PFK2, hits give low values 1.01 | S. cerevisiae deletion strains, locus YMR223W, strain ubp8, hits give low values 1.03 | S. cerevisiae deletion strains, locus YMR231W, strain pep5, hits give low values 1.01 | S. cerevisiae deletion strains, locus YMR263W, strain SAP30, hits give low values 1 | S. cerevisiae deletion strains, locus YMR307W, strain GAS1, hits give low values 1.04 | S. cerevisiae deletion strains, locus YNL067W, strain RPL9B, hits give low values 0.997 | S. cerevisiae deletion strains, locus YNL071W, strain lat1, hits give low values 1.02 | S. cerevisiae deletion strains, locus YNL153C, strain GIM3, hits give low values 1 | S. cerevisiae deletion strains, locus YNL175C, strain NOP13, hits give low values 0.996 | S. cerevisiae deletion strains, locus YNL197C, strain WHI3, hits give low values 1.01 | S. cerevisiae deletion strains, locus YNL209W, strain ssb2, hits give low values 1 | S. cerevisiae deletion strains, locus YNL224C, strain SQS1, hits give low values 0.995 | S. cerevisiae deletion strains, locus YNL233W, strain BNI4, hits give low values 1 | S. cerevisiae deletion strains, locus YNL248C, strain rpa49, hits give low values 1.01 | S. cerevisiae deletion strains, locus YNL250W, strain rad50, hits give low values 1.03 | S. cerevisiae deletion strains, locus YNL271C, strain bni1, hits give low values 1.02 | S. cerevisiae deletion strains, locus YNL298W, strain CLA4, hits give low values 1.01 | S. cerevisiae deletion strains, locus YNL307C, strain MCK1, hits give low values 1.02 | S. cerevisiae deletion strains, locus YNL322C, strain KRE1 (second series), hits give low values 1.02 | S. cerevisiae deletion strains, locus YNL322C, strain KRE1, hits give low values 0.993 and 1 | S. cerevisiae deletion strains, locus YNR049C, strain mso1, hits give low values 1.01 | S. cerevisiae deletion strains, locus YNR052C, strain pop2, hits give low values 1.02 | S. cerevisiae deletion strains, locus YOL006C, strain TOP1, hits give low values 0.999 | S. cerevisiae deletion strains, locus YOL012C, strain htz1 1.91 | S. cerevisiae deletion strains, locus YOL147C, strain pex11, hits give low values 1.02 | S. cerevisiae deletion strains, locus YOR001W, strain rrp6, hits give low values 1.01 | S. cerevisiae deletion strains, locus YOR061W, strain CKA2, hits give low values 1.02 | S. cerevisiae deletion strains, locus YOR069W, strain VPS5, hits give low values 1.01 | S. cerevisiae deletion strains, locus YOR070C, strain gyp1, hits give low values 1.01 | S. cerevisiae deletion strains, locus YOR080W, strain dia2, hits give low values 1.02 | S. cerevisiae deletion strains, locus YOR083W, strain WHI5 (second series), hits give low values 0.994 | S. cerevisiae deletion strains, locus YOR083W, strain WHI5, hits give low values 1.02 | S. cerevisiae deletion strains, locus YOR106W, strain vam3, hits give low values 1.01 | S. cerevisiae deletion strains, locus YOR136W, strain idh2, hits give low values 1.02 | S. cerevisiae deletion strains, locus YOR144C, strain elg1, hits give low values 1.01 | S. cerevisiae deletion strains, locus YOR184W, strain ser1, hits give low values 1.02 | S. cerevisiae deletion strains, locus YOR265W, strain rbl2, hits give low values 1.01 | S. cerevisiae deletion strains, locus YOR270C, strain vph1, hits give low values 1.03 | S. cerevisiae deletion strains, locus YOR290C, strain snf2, hits give low values 0.991 | S. cerevisiae deletion strains, locus YOR316C, strain cot1, hits give low values 1.01 | S. cerevisiae deletion strains, locus YPL051W, strain arl3, hits give low values 1.01 | S. cerevisiae deletion strains, locus YPL055C, strain LGE1, hits give low values 0.992 | S. cerevisiae deletion strains, locus YPL078C, strain atp4, hits give low values 1.01 | S. cerevisiae deletion strains, locus YPL106C, strain sse1, hits give low values 0.999 | S. cerevisiae deletion strains, locus YPL240C, strain hsp82, hits give low values 1.02 | S. cerevisiae deletion strains, locus YPL241C, strain CIN2, hits give low values 1 | S. cerevisiae deletion strains, locus YPR119W, strain clb2, hits give low values 1.01 | S. cerevisiae deletion strains, locus YPR141C, strain kar3, hits give low values 1.01 | S. cerevisiae deletion strains, locus YPR163C, strain tif3, hits give low values 1.02 | S. cerevisiae deletion strains, locus YPR167C, strain met16, hits give low values 1.02 | S. cerevisiae deletion strains, strain wtn01, hits give low values 1.02 | S. cerevisiae strains, strain wild type, hits give low values 1

From PubChem BioAssay AID1159580 (chemical genetic matrix, 2015)
